A selection: hits, their analogues and other compounds. The true share with any hit is near 1.3%.
LYPLA1 counter: counter-screen for PME1 inhibitors: inhibitors of human LYPLA1. recombinant LYPLA1, FP-Rh probe fluorescence polarization. inhibition, % at 5.9 µM. 320,000 compounds, 0.16% hits;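 active = inhibition above the mean of all tested compounds plus 3 SD, set per campaign, cut at about 14% in these data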;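 also: inhibitors block serine hydrolase probe labeling of LYPLA1 so polarization falls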
PME-1 primary: blocks human protein phosphatase methylesterase 1; 320,000 compounds, 0.53% hits; inhibition, % at 5.9 µM; Q9Y570; recombinant PME-1, FP-Rh probe fluorescence polarization;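 active = inhibition above the campaign mean of all compounds plus 3 SD, cut at about 26% in these data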;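 also: competitive labeling of PME-1 active site by serine hydrolase directed probe; inhibitors block probe labeling so polarization falls and inhibition rises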
PREPL inh: human PREPL enzyme inhibition; Q4J6C6; recombinant PREPL, fluorescence polarization activity-based probe; inhibition, % at 5.96 µM; 320,000 compounds, 0.68% hits; AID 2751; in the data active = inhibition above about 43%
Target sequence (Q4J6C6 whole entry, looked up): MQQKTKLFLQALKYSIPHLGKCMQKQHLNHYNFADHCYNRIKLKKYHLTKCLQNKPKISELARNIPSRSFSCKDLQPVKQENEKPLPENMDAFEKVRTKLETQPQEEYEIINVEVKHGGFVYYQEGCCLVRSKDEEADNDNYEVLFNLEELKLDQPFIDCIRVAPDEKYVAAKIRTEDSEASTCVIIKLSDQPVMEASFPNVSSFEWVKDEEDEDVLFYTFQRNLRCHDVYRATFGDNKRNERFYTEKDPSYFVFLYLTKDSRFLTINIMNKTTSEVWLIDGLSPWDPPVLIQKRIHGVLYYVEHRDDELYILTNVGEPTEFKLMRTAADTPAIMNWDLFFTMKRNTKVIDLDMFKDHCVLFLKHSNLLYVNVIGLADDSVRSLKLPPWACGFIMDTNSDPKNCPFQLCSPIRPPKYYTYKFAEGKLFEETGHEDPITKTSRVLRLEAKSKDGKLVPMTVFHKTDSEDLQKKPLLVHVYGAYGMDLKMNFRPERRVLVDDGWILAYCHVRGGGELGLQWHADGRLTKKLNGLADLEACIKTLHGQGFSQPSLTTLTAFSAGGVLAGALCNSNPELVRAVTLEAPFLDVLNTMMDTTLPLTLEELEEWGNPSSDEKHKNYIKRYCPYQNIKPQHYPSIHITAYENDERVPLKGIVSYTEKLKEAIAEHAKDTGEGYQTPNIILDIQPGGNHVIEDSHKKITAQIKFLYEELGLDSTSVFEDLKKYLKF
LYPLA2 inh: counter-screen for PME1 inhibitors: inhibitors of human LYPLA2 | recombinant LYPLA2, FP-Rh probe fluorescence polarization | inhibition, % at 5.9 µM | 320,000 compounds, 0.38% hits | AID 2177;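 active = inhibition above the screen-wide mean plus 3 SD, limit set per campaign, cut at about 26% in these data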
Fam108B inh: blocks mouse Fam108B hydrolase in RBBP9 counter-screen; recombinant Fam108B, FP-Rh probe fluorescence polarization; inhibition, % at 9.51 µM; AID 1947; 300,000 compounds, 0.33% hits;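 active = inhibition above the screen mean inhibition plus 3 SD, computed separately per campaign, cut at about 18% in these data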;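 also: inhibitors lower polarization as less probe binds the enzyme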
LYPLA2 conf: counter-screen for PME1 inhibitors: confirmation of human LYPLA2 inhibitors. shares compounds with LYPLA2 inh. recombinant LYPLA2, FP-Rh probe fluorescence polarization. inhibition, % at 5.9 µM. 1,100 compounds, 72% hits. AID 2232;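 active = mean inhibition across replicates above the hit cutoff set in the primary screen, cut at about 26% in these data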;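 also: blocked labeling of the enzyme by serine hydrolase FP-Rh probe lowers polarization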
LYPLA2 gel ABPP: blocks human acyl-protein thioesterase 2 in gel ABPP; inhibition, % at 20 µM; shares compounds with LYPLA2 inh; 150 compounds, 30% hits; rhLYPLA2 in mouse brain proteome, gel ABPP FP-Rh; AID 652029;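 active = inhibition of LYPLA2 enzyme probe labeling above about 50%, limit read from the data; inactive = inhibition below that limit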;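 also: loss of FP-Rh probe labeling of the LYPLA2 gel band measured as band density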
Large screens that a line does not name were inactive (follow-up assays come after a bar, where shown).

O=C1NC(c2ccc(Cl)cc2)=COc2ccccc21	LYPLA2 inh 36 | LYPLA2 conf 30
CCCCCC1CC(CC(=O)O)C(=O)O1 (centres undefined)	none
Cc1c(NC(=S)NC(=O)c2ccc(COc3ccccc3)cc2)cccc1C(=O)O	LYPLA2 inh 30 | LYPLA2 conf inactive
CCN(CC)c1ccc(/C=C(\C#N)C(N)=S)cc1	none
COc1ccc(CN(C)C(=O)[C@H](Cc2ccccc2)NC(=O)c2ccco2)c(OC)c1	none (no result: Fam108B inh)
CCNc1nc(NC(C)(C)C)nc(SCC(N)=O)n1	none
O=C(COc1ccc(S(=O)(=O)NCc2ccccc2)cc1Cl)NCc1ccncc1	LYPLA2 inh 41 | LYPLA2 conf 46
C(=N\Nc1nc2ccccc2s1)/c1ccccn1	none
C/C(=N\Nc1nc(-c2ccccn2)nc2ccccc12)c1ccc(F)cc1	none
COC(=O)c1ccc(CNC(=O)c2cc(COc3cncc(Cl)c3)on2)cc1	LYPLA2 inh 35 | LYPLA2 conf 35
O=C1c2ccccc2C(=O)N1c1ccc(Cl)cc1	none
Oc1ccc(O)c(/C(=N/Nc2ccccc2)c2ccccc2)c1	none
Cc1c(C(=O)Oc2ccc(F)cc2)sc2ncn(Cc3cccc(F)c3)c(=O)c12	LYPLA2 inh 35 | LYPLA2 conf 30
CN(CC(=O)NCC(=O)Nc1ccc(F)cc1)C1CCS(=O)(=O)C1 (centres undefined)	none (no result: Fam108B inh)
N#Cc1cc([N+](=O)[O-])ccc1Oc1ccc(-c2nnco2)cc1	LYPLA2 inh 30 | LYPLA2 conf inactive
O=C1NC2(CCCCO2)CO1 (centres undefined)	none
O=C(NCCc1ccc(Cl)cc1)C1CCCN1C(=O)Nc1ccc(F)cc1 (centres undefined)	none
O=C(COC(=O)/C=C/c1ccc(C(F)(F)F)cc1)NC1CCS(=O)(=O)C1 (centres undefined)	none
O=C(NC(=S)Nc1ccc(Cl)c(C(=O)O)c1)c1cccc(COc2ccccc2)c1	LYPLA2 inh 37 | LYPLA2 conf 38
Nc1nc(CSC(=S)N2CCN(c3ccccc3)CC2)nc(Nc2ccccc2)n1	none
O=c1c2ccccc2ncn1CCCSc1ccc(Cl)cc1	LYPLA2 inh 34 | LYPLA2 conf 29
O=C(c1cccc(S(=O)(=O)NCc2ccccc2)c1)N1CCN(Cc2ccccc2)CC1	none
CC1(CCC(=O)N2CCCC(N3CCN(c4cccc(C(F)(F)F)c4)CC3)C2)CC1 (centres undefined)	LYPLA2 inh 32 | LYPLA2 conf 31
O=C(NC(=S)Nc1ccc(Cl)c(C(=O)O)c1)c1ccc(OCc2ccccc2)cc1	LYPLA2 inh 37 | LYPLA2 conf 33
O=C(Nc1ccc(S(=O)(=O)C(F)F)cc1)c1cccc(S(=O)(=O)N2CCOCC2)c1	LYPLA2 inh 35 | LYPLA2 conf 38
COc1cc(/C=C2\SC(=O)N(CC(=O)Nc3ccc(C)cc3)C2=O)cc(Cl)c1OCC(=O)O	none
COc1ccc(CCNC(=S)N2CCC(C(=O)c3ccc(F)cc3)CC2)cc1OC	LYPLA2 inh 27 | LYPLA2 conf 31
COc1ccc(C)cc1NC(=O)CN1C(=O)COc2ccc(S(=O)(=O)N3CCOCC3)cc21	none
O=C1N/C(=C\c2ccsc2)C(=O)N1Cc1ccc(F)cc1	none
CCOc1ccc(NC(=O)CC2C(=O)N(c3ccc(OC)c(Cl)c3)C(=S)N2C2CC2)cc1 (centres undefined)	none
Cc1ccccc1CNC(=O)C(=O)NCC1OCCCN1S(=O)(=O)c1cccs1 (centres undefined)	none
C/C(=N/N1CCN(Cc2cccc3ccccc23)CC1)c1ccco1	none
COc1cc(/C=N/NC(=O)C(NC(=O)c2ccccc2)c2n[nH]c(=O)c3ccccc23)ccc1OCC(N)=O (centres undefined)	LYPLA2 inh 78 | LYPLA2 conf 74
CSc1ncccc1C(=O)OCC(=O)c1ccc(S(=O)(=O)N2CCCCC2)cc1	LYPLA2 inh 31 | LYPLA2 conf 32
O=C(COC(=O)CN1C(=O)c2ccccc2C1=O)Nc1cccc(F)c1	none (no result: Fam108B inh)
C/C(CCC(C)C)=N\NC(=S)Nc1cc(S(=O)(=O)N2CCOCC2)ccc1N1CCOCC1	LYPLA2 inh 28 | LYPLA2 conf 62
Cc1ccc2nc(NCc3ccco3)c(C=NCc3ccco3)c(=O)n2c1	LYPLA2 inh 32 | LYPLA2 conf inactive
Cc1ncoc1C(=O)N1CCCC(N2CCN(c3cccc(C(F)(F)F)c3)CC2)C1 (centres undefined)	LYPLA2 inh 63 | LYPLA2 conf 69 | LYPLA2 gel ABPP inactive
COc1ccc(-c2noc(CN(C(=O)c3ccc4c(c3)OCO4)C(C)C)n2)cc1	none
CN(C)S(=O)(=O)c1ccc(Cl)c(NC(=O)COC(=O)c2ccc(O)cc2)c1	none
Cc1occc1C(=O)N1CCCC(N2CCN(c3cccc(C(F)(F)F)c3)CC2)C1 (centres undefined)	LYPLA2 inh 28 | LYPLA2 conf 28
C[C@H]1CN([C@@H](C)CO)C(=O)c2cccc(NC(=O)C3CC3)c2O[C@H]1CN(C)S(=O)(=O)c1ccccc1	none (no result: LYPLA1 counter, PME-1 primary, LYPLA2 inh, Fam108B inh)
CO/N=C/c1ccc(N2CCN(C(=O)c3ccc(Cl)cc3Cl)CC2)c([N+](=O)[O-])c1	LYPLA2 inh 48 | LYPLA2 conf 50
COc1cccc(S(=O)(=O)NCc2ccc(C(=O)N3CCN(Cc4ccccc4)CC3)cc2)c1	LYPLA2 inh 43 | LYPLA2 conf 49
COc1ccc(C(=O)ON=C2CCCc3nonc32)cc1	none (no result: LYPLA1 counter, PME-1 primary, PREPL inh, LYPLA2 inh, Fam108B inh) | LYPLA2 gel ABPP inactive
CC(=O)N1CCN(c2ccc(NCc3ccccc3)cc2)CC1	none
COC(=O)[C@]1(Cc2ccccc2)N[C@H](CN(C)C(=O)c2ccc(F)cc2)[C@@H]2C(=O)N(C)C(=O)[C@@H]21	none (no result: LYPLA1 counter, PME-1 primary, LYPLA2 inh, Fam108B inh)
O=Cc1ccc(OCCOc2ccc([N+](=O)[O-])cc2)cc1	LYPLA2 inh 37 | LYPLA2 conf inactive
Cc1cc(C(=O)N2CCCC(N3CCN(c4cccc(C(F)(F)F)c4)CC3)C2)c(C)o1 (centres undefined)	LYPLA2 inh 31 | LYPLA2 conf 41
CC(C)(C)NC(=O)c1ccccc1NC(=O)C1CC(=O)N(C2CCCCC2)C1 (centres undefined)	none
Cc1ccc(CNc2ccc(N3CCOCC3)cc2)s1	none
Cc1ccccc1C(=O)NC(=S)Nc1ccc(Cc2ccncc2)cc1	none
CCCC(=O)Nc1ccc(NC(=S)NC(=O)c2ccccc2[N+](=O)[O-])cc1	LYPLA2 inh 30 | LYPLA2 conf 31
O=S(=O)(c1cccc2cccnc12)N1CCN(Cc2ccccc2)CC1	none
COc1ccc(S(=O)(=O)NCc2ccc(C(=O)N3CCN(Cc4ccccc4)CC3)cc2)cc1	LYPLA2 inh 68 | LYPLA2 conf 59 | LYPLA2 gel ABPP inactive
Cc1oc(-c2ccc(Cl)cc2)nc1CN1CCC(C(=O)NCc2cccnc2)CC1	none
